Measurements as given in PubChem BioAssay (Tox21).
Calls of active or inactive are those of the source. Where a call stands in place of a potency, no number is given. Calls come from the whole dose curve.

Assay: qHTS assay to identify small molecule agonists of the sonic hedgehog signaling (Shh) pathway (AID 1259368);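 note: NIH/3T3-derived 3T3Gli1-Luc cells carrying a stable Gli1-driven firefly luciferase reporter; nearly all actives have a fitted effect of over 15% in size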
Details: NIH/3T3 Gli1-Luc reporter, luciferase, 24 h; series mostly up to 92.4 µM
Text: National Center for Advancing Translational Sciences [NCATS]
NIH Chemical Genomics Center [NCGC]
U.S. Environmental Protection Agency [EPA]
National Institutes of Environmental Health Sciences [NIEHS]
National Toxicology Program [NTP]
The sonic hedgehog (Shh) pathway is essential for normal embryonic development. Dysregulation of the Shh pathway can cause severe developmental defects in organs. Therefore chemicals that interfere with the pathway are potential developmental toxicants. A cell line designated 3T3Gli1-Luc (DMB/OARSA/CFSAN/FDA, Laurel, MD), a NIH/3T3 derived clone containing stably integrated Gli1-Luc reporter is used to detect chemical interference of the Shh pathway, by changes in the expression of the firefly Luc gene under the control of the Gli1 transcriptional response element. This cell line was used to screen Tox21 libraries for identifying and prioritizing the potential developmental toxicants that interfere Shh pathway.
3T3 Gli1-Luc cells were dispensed at 2,000 per well in 5uL of culture medium into white solid bottom 1536-well plates (Greiner Bio-One, Monroe, NC) using a Multidrop Combi (Thermo Scientific, Waltham, MA) dispenser. The assay plates were incubated at 37 C and 5% CO2 for 4hr, and then 23nL of compounds dissolved in DMSO and positive control were transferred using a Pintool station (Wako, San Diego, CA). The assay plates were incubated at 37C and 5% CO2 for 24hr. For luciferase read, 4uL of Amplite Luciferase reporter gene assay reagent (AAT Bioquest, Inc. Sunnyvale, CA) was added to each well of the assay plates using Flying Reagent Dispenser (FRD, Aurora Discovery, San Diego, CA) and incubated at room temperature for 30min. The luminescence signal was measured using a ViewLux plate reader (Perkin Elmer, Shelton, CT).

Row | Compound | Potency | activity change
1 | CCC(CO)(CO)[N+](=O)[O-] | inactive | 
2 | CC(C(=O)O)c1ccc(C(=O)c2cccs2)cc1 (stereo not given) | inactive | 
3 | CC[C@H]1OC(=O)[C@H](C)[C@@H](O[C@H]2C[C@@](C)(OC)[C@@H](O)[C@H](C)O2)[C@H](C)[C@@H](O[C@@H]2O[C@H](C)C[C@H](N(C)C)[C@H]2O)[C@](C)(O)C[C@@H](C)CN(C)[C@H](C)[C@@H](O)[C@]1(C)O | inactive | 
4 | COc1ccc(C(=O)NCc2ccc(OCCN(C)C)cc2)cc1OC | inactive | 
5 | O=C1[C@@H]2[C@H]3CC[C@H](C3)[C@@H]2C(=O)N1CCCCN1CCN(c2ncccn2)CC1 | inactive | 
6 | CN1C(CSCC(F)(F)F)Nc2cc(Cl)c(S(N)(=O)=O)cc2S1(=O)=O (stereo not given) | inactive | 
7 | C=C(C)c1ccccc1 | inactive | 
8 | CCCC(=O)OC(=O)CCC | inactive | 
9 | NC(=O)CCCCC(N)=O | inactive | 
10 | Cc1ccc(NC(=O)N(C)C)cc1NC(=O)N(C)C | inactive | 
11 | CC(CO)(CO)C(=O)O | inactive | 
12 | Nc1nc(-c2ccc([N+](=O)[O-])cc2)cs1 | inactive | 
13 | COC(=O)CC(C(C)=O)C(=O)OC (stereo not given) | inactive | 
14 | CC(C)N(C)C | inactive | 
15 | CCN(CC)c1ccc(C(=C2C=CC(=[N+](CC)CC)C=C2)c2ccc(S(=O)(=O)O)cc2S(=O)(=O)[O-])cc1 | inactive | 
16 | O=c1[nH][nH]c(=O)c2cc([N+](=O)[O-])ccc12 | inactive | 
17 | CC12CC3CC(C)(C1)CC(N)(C3)C2 | inactive | 
18 | O=C(O)c1cc(Cl)cc(Cl)c1O | inactive | 
19 | CC(=O)N[C@@H](Cc1ccc(O)cc1)C(=O)O | inactive | 
20 | CCSC(=O)N(CC)CC | inactive | 

Row | Compound | Potency | activity change
21 | CCN(CC)CCOC(=O)C(c1ccccc1)c1ccccc1 | inactive | 
22 | O=C(O)c1ccc(O)cc1O | inactive | 
23 | Cc1c(C2(c3cc(Br)c(O)c(Br)c3C)OS(=O)(=O)c3ccccc32)cc(Br)c(O)c1Br | inactive | 
24 | CC/C=C\C/C=C\C/C=C\CCCCCCCC(=O)OCC | inactive | 
25 | OCC(CO)n1cnc(-c2ccc(F)cc2)c1-c1ccnc(Oc2ccccc2)n1 | inactive | 
26 | CC(C)(C)S | inactive | 
27 | O=C(O)CO | inactive | 
28 | COC(CC(C)CCCC(C)(C)O)OC (stereo not given) | inactive | 
29 | CCN(Cc1cccc(S(=O)(=O)O)c1)c1ccc(C(=C2C=CC(=[N+](CC)Cc3cccc(S(=O)(=O)O)c3)C=C2)c2ccc(O)cc2S(=O)(=O)[O-])cc1 | inactive | 
30 | SCCc1cnccn1 | inactive | 
31 | CCCCCCC(O)CCCCCCCCCCC(=O)OC (stereo not given) | inactive | 
32 | COC(=O)Nc1nc2ccc(C(=O)C3CC3)cc2[nH]1 | inactive | 
33 | CCN(CC)c1cccc(O)c1 | inactive | 
34 | CCOC(=O)Oc1ccc(CCNC(=O)[C@H](CCSC)NC(C)=O)cc1OC(=O)OCC | inactive | 
35 | O=P(O)(O)Oc1ccccc1 | inactive | 
36 | CCCCCCCCCCCCCCN(C)C |  | 1.14% [at 18.9 µM, hits give high values] (inactive)
37 | CC(=O)C(C)=O | inactive | 
38 | CCOC(=O)N1CCC(Nc2ccc(Cl)cc2N)CC1 | inactive | 
39 | COc1cc(NS(=O)(=O)c2ccc(N)cc2)nc(C)n1 | inactive | 
40 | CC(C)COC(=O)COc1cc(Cl)c(Cl)cc1Cl | inactive | 
